# Test results taken from PMC4336329 (PLoS ONE, 2015).
# In all, about 310,000 compounds went through this assay and about 14,000 (4.5%) showed an effect of 50% or more. The effect is printed as a negative number. Only a selection was taken, and strong results are over-represented in it overall.
# Molecular target: human ether-à-go-go-related gene (hERG) potassium channel (human, UniProt Q12809)
# Assay: primary screen, population patch clamp on CHO cells stably expressing hERG; higher = less effect of the substance
# 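Note: peak tail current of the secondary pulse compared with the same well before compound.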
# Sequence of human ether-à-go-go-related gene (hERG) potassium channel (Q12809 whole entry, looked up): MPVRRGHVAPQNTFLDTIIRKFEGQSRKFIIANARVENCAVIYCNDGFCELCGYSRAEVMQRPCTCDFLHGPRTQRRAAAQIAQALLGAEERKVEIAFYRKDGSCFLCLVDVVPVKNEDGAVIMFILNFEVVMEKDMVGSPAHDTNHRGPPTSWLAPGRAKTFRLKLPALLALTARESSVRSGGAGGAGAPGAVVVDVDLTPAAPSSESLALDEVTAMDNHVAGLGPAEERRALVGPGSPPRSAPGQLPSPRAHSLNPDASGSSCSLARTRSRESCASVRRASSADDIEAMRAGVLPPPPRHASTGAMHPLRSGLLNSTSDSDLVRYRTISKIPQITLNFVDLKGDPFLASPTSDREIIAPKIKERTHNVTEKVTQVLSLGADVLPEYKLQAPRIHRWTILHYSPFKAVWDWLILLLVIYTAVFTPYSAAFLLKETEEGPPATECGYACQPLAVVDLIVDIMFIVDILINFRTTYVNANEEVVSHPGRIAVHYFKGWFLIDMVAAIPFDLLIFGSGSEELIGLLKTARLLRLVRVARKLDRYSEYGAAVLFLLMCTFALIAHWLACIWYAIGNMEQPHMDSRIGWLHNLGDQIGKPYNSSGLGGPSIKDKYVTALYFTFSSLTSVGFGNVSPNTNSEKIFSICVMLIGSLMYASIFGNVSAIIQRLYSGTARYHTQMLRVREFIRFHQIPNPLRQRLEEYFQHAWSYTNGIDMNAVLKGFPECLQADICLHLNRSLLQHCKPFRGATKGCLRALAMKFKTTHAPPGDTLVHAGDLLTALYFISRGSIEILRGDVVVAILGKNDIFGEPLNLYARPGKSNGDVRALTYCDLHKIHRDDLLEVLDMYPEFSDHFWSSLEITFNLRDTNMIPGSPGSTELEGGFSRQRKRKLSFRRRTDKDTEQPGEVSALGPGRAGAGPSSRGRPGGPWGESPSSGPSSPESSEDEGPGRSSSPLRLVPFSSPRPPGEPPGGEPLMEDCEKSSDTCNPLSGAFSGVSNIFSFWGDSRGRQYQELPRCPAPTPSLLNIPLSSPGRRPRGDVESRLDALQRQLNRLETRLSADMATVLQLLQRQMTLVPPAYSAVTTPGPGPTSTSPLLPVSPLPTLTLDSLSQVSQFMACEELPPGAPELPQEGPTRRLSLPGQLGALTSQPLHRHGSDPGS
row,Compound,"hERG current change (%, negative = inhibition) at 10uM [%]"
1,CCN1CCN(CCOc2ccccc2-c2ccccc2)CC1.O=C(O)C(=O)O,-32.9
2,Cc1cccc(-n2ccnc2CN2CCN(C(C)C)C(CCO)C2)c1 (centres unmarked),-12.3
3,Cc1ccc(CSc2ccc(S(=O)(=O)N3CCOCC3)cn2)cc1,-10.2
4,N#CC(Sc1ccccn1)c1ccc(Cl)cc1 (centres unmarked),-18.2
5,COc1cccc(-c2nc(CS(=O)(=O)CC(=O)NCCC(C)C)c(C)o2)c1,-10.7
6,O=C(Cn1cnc([N+](=O)[O-])c1)Nc1ccccc1C(F)(F)F,-14.3
7,COc1nnc(-c2ccc(C)c(S(=O)(=O)NCC3CCCO3)c2)c2ccccc12 (centres unmarked),-69.5
8,COc1ccc(-n2c(SCC(=O)Nc3nccs3)nnc2-c2ccoc2C)cc1,-80
9,O=C(Nc1ccccc1)C12CC3CC(C1)CC(n1cnc([N+](=O)[O-])n1)(C3)C2,-59.6
10,COc1ccc(S(=O)(=O)N2CCC3(CC2)CC(=O)c2ccccc2O3)cc1,-24.8
11,COc1ccc(CN(C)C(C)C(=O)Nc2ccc(S(=O)(=O)N3CCCCC3)cc2)cc1F (centres unmarked),-19.7
12,Cc1cccc(S(=O)(=O)C(C#N)c2nc3ccccc3nc2N2CCCC2)c1 (centres unmarked),-18.4
13,COc1ccc2nc(Nc3nc(CSc4nnnn4-c4ccccc4)cc(=O)[nH]3)nc(C)c2c1,-42.1
14,COc1cccc(COCC(O)CN2CCC(C(N)=O)CC2)c1 (centres unmarked),12.3
15,CCCCCCOC(=O)C(C#N)c1nc2ccccc2nc1N1CCCCC1 (centres unmarked),1.37
16,COc1ccc(OCC(O)CNC(=O)Nc2cc(C)cc(C)c2)cc1 (centres unmarked),0.613
17,CCOC(=O)C1CCN(Cc2cccc(OCc3ccccc3)c2)CC1.O=C(O)C(=O)O,-43.2
18,O=C(N/C(=C/c1cccc([N+](=O)[O-])c1)C(=O)N1CCCCC1)c1cccs1,-7.23
19,CCn1c(SCC(=O)Nc2cc(NC(C)=O)ccc2OC)nnc1-c1ccccn1,4.03
20,COc1cccc(CNC(=O)CN(C)S(=O)(=O)c2ccc3c(c2)n(C)c(=O)c(=O)n3C)c1,10.3
21,CCCn1c2ccccc2c2cnn(CC(=O)NC3CCCCC3)c(=O)c21,2.23
22,CC(=O)c1ccc(N2CCN(C(=O)c3ccc(NC4=NC5CS(=O)(=O)CC5S4)cc3)CC2)cc1 (centres unmarked),-1.77
23,Cc1cc(C)c2nc(N(CCN(C)C)C(=O)/C=C/c3cccs3)sc2c1.Cl,17.9

row,Compound,"hERG current change (%, negative = inhibition) at 10uM [%]"
1,COc1cccc(-c2sc3ccc(OC)cc3c2C#CCC(C)O)c1 (centres unmarked),25.8
2,CCCCN(C(=O)CNC(=O)c1ccco1)C(C(=O)NC1CCCC1)c1ccc(OC)cc1 (centres unmarked),-20.1
3,COc1ccc(-c2cc(=O)oc3cc(OC(C)C(=O)O)ccc23)cc1 (centres unmarked),6.26
4,CCN1CCN(C(=O)c2ccc3c(Cl)c4c(nc3c2)CCCC4)CC1,6.65
5,O=C(Cc1cccs1)Nc1cccc(C(=O)Nc2ccco2)c1,-37.9
6,Cc1ccc(CC(=O)N2CCN(c3ccc([N+](=O)[O-])cc3)CC2)cc1,-62.1
7,CCN(CC)CCNc1nc(-c2ccc(OC(F)F)cc2)c(C)s1,-77.8
8,CCOc1ccc(S(=O)(=O)N(CC)CC(=O)NCc2ccncc2)cc1,-13.2
9,Cn1nc([N+](=O)[O-])nc1Sc1cccc2cccnc12,13.9
10,Cc1ccc(-c2nc3ccccc3c(=O)n2-c2ccc(O)cc2)cc1,-3.92
11,CC(=O)Oc1cccc(N2C(=O)C3C4C=CC(CC4)C3C2=O)c1 (centres unmarked),16.1
12,COc1cccc(N2CCN(c3ccc4nnc(CCC(=O)N5CCN(C)CC5)n4n3)CC2)c1,-1.62
13,CCCCOC(=O)Cn1c(=O)n(CC(=O)OCCCC)c2cc(C)ccc21,-69.4
14,Cc1sc2nc(CN3CCCC3)nc(N3CCN(C(=O)c4ccco4)CC3)c2c1C,-68.6
15,CC(=O)N1CCC2(CC1)C(C#N)=C(N)Oc1n[nH]c(C)c12,15.5
16,Cc1cc2nc(-c3ccc(SCC(=O)Nc4ccc5c(c4)OCCO5)nc3)[nH]c2cc1C,2.26
17,Cc1ccc(CN2CCC(c3cc(-c4cccs4)n[nH]3)CC2)cc1,-82.1
18,COc1cccc(N2CCN(c3ccc4nnc(CCC(=O)Nc5ccccc5OC)n4n3)CC2)c1,-62.6
19,O=[N+]([O-])c1ccc(CN2CCN(c3ccccc3)CC2)o1,9.7
20,Cc1nc2ccccc2c(=O)n1-c1ccc(F)cc1F,3.52
21,COc1ccc(Br)cc1CN1C(=O)NC2(CCCCCC2)C1=O,10.4
22,Cc1ccc(C(=O)N[C@@H](C)CN2C3=NC[C@H](Cc4ccccc4)N3C[C@H]2Cc2ccc(O)cc2)cc1Br,-82.5
23,O=C(Nc1ccc(F)c(Cl)c1)C1CCCN(c2cnccn2)C1 (centres unmarked),-24.9

row,Compound,"hERG current change (%, negative = inhibition) at 10uM [%]"
1,O=C(Nc1cnc2ccccn2c1=O)c1ccc(Cl)cc1,-23
2,Cc1cc(C)cc(NC(=O)c2cnn(-c3ccccc3)c2C2CCNCC2)c1.Cl,-19.7
3,O=c1c2c3c(sc2nc2n1N=C(c1cccs1)CS2)CCCC3,5.12
4,CCOC(=O)c1c(NC(=O)Cn2cnc3scc(-c4ccc(C)cc4)c3c2=O)sc(C)c1C,-14.5
5,COc1ccc(C2/C(=C(/O)c3ccc(C)cc3)C(=O)C(=O)N2C)cc1 (centres unmarked),-2.36
6,COc1ccc(C(=O)N2CCN(C(=O)Cc3ccccc3)CC2)cc1OC,5.3
7,COc1ccc(C(=O)N2CCN(CCCc3ccccc3)CC2)cc1OC.O=C(O)C(=O)O,-73.3
8,COc1ccc(OCCCC(=O)Nc2nncs2)cc1,0.955
9,COc1ccc(CCNC(=O)CSc2nn3c(=O)c(C)nnc3s2)cc1OC,6.31
10,CCN1C(=O)/C(=C/c2cnn(CC)c2C)SC1=S,5.73
11,CN(C)CCO/N=C(\c1ccc(Br)cc1)c1cccnc1.O=C(O)C(=O)O,-63.5
12,NC(=O)C1(N2CCCCC2)CCN(CC(=O)Nc2ccccc2-c2ccccc2)CC1,14.6
13,Cc1ccc2c(c1)C1CN(C)CCC1N2C(=S)NC(=O)c1ccc(Br)cc1 (centres unmarked),-67.1
14,O=C(CCCN1C(=O)c2cccc3cccc(c23)C1=O)N1CCN(c2ccc(F)cc2)CC1,-1.91
15,Cc1ccc(NC(=O)CS(=O)(=O)c2cn(CC(=O)N3CCOCC3)c3ccccc23)cc1,-0.0981
16,COCCN(CCOC)S(=O)(=O)c1ccc(NC(=O)c2cnccn2)cc1,13.1
17,CC(C)Cn1c(NCCN(C)C)nc2c1c(=O)[nH]c(=O)n2C,10.1
18,O=C(CSc1cn(CCNC(=O)c2ccccc2)c2ccccc12)NCC1CCCO1 (centres unmarked),-10.9
19,O=C(CSc1nncs1)N1CCN(C(=O)c2ccco2)CC1,5.31
20,Cc1ccccc1OCCCC(=O)Nc1ccc(Br)cc1,5.24
21,COc1ccc(Br)cc1CN(C)CC(O)COc1ccc(Br)cc1 (centres unmarked),-74.6
22,S=c1[nH]nc(COc2ccccc2)n1/N=C/c1cccc(Br)c1,22.2
23,C=CCNC(=O)C1CC(=O)N(c2ccc(OCC(=O)Nc3ccc(OC)cc3)cc2)C1 (centres unmarked),-3.5

row,Compound,"hERG current change (%, negative = inhibition) at 10uM [%]"
1,Cc1nn(-c2ccccc2)c(C)c1C(=O)OCC(=O)N1CC(=O)Nc2ccccc21,1.89
2,CSc1ccccc1OCc1cc(C(=O)N2CCC(c3ccncc3)CC2)no1,-58.5
3,O=C(c1ccco1)N1CCN(C(=O)C2Cc3ccccc3CN2S(=O)(=O)c2ccc(F)cc2)CC1 (centres unmarked),-70.6
4,O=C(CSc1nnc2ccc(-c3ccccn3)nn12)NCCc1ccccc1,-6.49
5,CCCC/C(O)=C1\C(=O)CCCC1=NCCc1c(C)[nH]c2ccccc12,-12
6,O=C1CCCC/C1=C/NCc1ccc(F)cc1,6.07
7,CCn1c(=O)c(=O)[nH]c2cc(C(=O)NC(C)c3ccc(S(N)(=O)=O)cc3)ccc21 (centres unmarked),3.47
8,CC(=O)OC(C(=O)NCc1ccc(F)cc1)c1ccccn1 (centres unmarked),4.52
9,O=C(NNC(=O)C1[C@H]2CCCC[C@@H]12)Nc1cccc2ccccc12 (some centres unmarked),-6.11
10,CC(O/N=C/c1ccc(OC(F)F)cc1)C(=O)Nc1cccc(S(=O)(=O)N2CCOCC2)c1 (centres unmarked),-60.5
11,CCCOc1ccc(C2=CSC3=NCCN23)cc1.Cl,-28.3
12,CCOC(=O)c1ccc(-n2c(CN3CCOCC3)nc3ccc([N+](=O)[O-])cc3c2=O)cc1,1.65
13,Fc1ccc(/C=N/c2c(-c3ccc(F)cc3)nc3n2CCS3)cc1,-4.46
14,Brc1ccc(CNc2nc3ccccc3n2CCN2CCCCC2)cc1,-62.7
15,Cc1ccc(S(=O)(=O)c2nc(C)c3c(n2)CCC3)cc1,3.61
16,Cc1nnc(SCC(=O)Nc2cccc([N+](=O)[O-])c2)n1CC1CCCO1 (centres unmarked),-13
17,Br.CCCCN1C2=NCCCN2c2cc(C)c(C)cc21,-65.4
18,CCCCN(CC)CCCNC(=O)c1ccc(CS(=O)(=O)c2ccccc2C)o1,-35.2
19,O=C(CN1CCC(n2nnc3cc(F)ccc32)CC1)N1CCc2ccccc2C1,-58.1
20,COc1ccc(/C=C/C(=O)c2ccccc2O)cc1CN1CCOCC1,-17.7
21,FC(F)(F)c1cnc(Oc2ccccc2-c2nnc(-c3ccc(Cl)cc3)o2)c(Cl)c1,-1.52
22,Cc1ccc(C(=O)NCc2ccc(Cl)cc2)cc1S(=O)(=O)N1CCCCC1,-0.995
23,CCN(CC)CCN(Cc1cc2ccc(C)cc2[nH]c1=O)C(=O)NC1CCCCC1,-73.1
